Experiments:
Assay in all cases: log2 ratio of Biotin-Ahx-Ub-VS probe labelling (fragment/DMSO); higher = less target engagement (more negative = stronger competition), active = hit call of the paper (q ≤ 0.05, log2 ratio ≤ -1)
Conditions in all cases: compound concentration: 200 uM; treatment time: 3 h
OTUD6B = target: T1, OTUD6B (UniProt Q8N6M0)
T1 sequence (whole entry): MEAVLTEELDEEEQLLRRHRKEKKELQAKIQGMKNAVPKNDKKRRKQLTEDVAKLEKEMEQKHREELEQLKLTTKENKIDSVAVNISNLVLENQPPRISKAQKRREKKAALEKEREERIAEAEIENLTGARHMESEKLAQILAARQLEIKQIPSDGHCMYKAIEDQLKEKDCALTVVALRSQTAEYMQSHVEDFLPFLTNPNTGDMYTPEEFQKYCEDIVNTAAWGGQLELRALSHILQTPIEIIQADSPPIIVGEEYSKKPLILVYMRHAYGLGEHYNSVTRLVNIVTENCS
Method in brief: (§1)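 Using Biotin-Ahx-Ub-VS at 0.5 µM final for 1 h, DUBs were labelled in HEK293T lysate (495 µg per sample) that had first been treated in triplicate with fragment at 200 µM or vehicle for 3 h. NeutrAvidin enrichment, LysC and trypsin digestion and diaPASEF LC-MS/MS followed. Spectronaut label-free quantities were global-median-normalised. Values are average log2 fragment/vehicle ratios by unpaired t-test, using proteins with ≥2 unique peptides.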

OTUD7B = target: T2, OTUD7B (UniProt Q6GQQ9)
T2 sequence (whole entry): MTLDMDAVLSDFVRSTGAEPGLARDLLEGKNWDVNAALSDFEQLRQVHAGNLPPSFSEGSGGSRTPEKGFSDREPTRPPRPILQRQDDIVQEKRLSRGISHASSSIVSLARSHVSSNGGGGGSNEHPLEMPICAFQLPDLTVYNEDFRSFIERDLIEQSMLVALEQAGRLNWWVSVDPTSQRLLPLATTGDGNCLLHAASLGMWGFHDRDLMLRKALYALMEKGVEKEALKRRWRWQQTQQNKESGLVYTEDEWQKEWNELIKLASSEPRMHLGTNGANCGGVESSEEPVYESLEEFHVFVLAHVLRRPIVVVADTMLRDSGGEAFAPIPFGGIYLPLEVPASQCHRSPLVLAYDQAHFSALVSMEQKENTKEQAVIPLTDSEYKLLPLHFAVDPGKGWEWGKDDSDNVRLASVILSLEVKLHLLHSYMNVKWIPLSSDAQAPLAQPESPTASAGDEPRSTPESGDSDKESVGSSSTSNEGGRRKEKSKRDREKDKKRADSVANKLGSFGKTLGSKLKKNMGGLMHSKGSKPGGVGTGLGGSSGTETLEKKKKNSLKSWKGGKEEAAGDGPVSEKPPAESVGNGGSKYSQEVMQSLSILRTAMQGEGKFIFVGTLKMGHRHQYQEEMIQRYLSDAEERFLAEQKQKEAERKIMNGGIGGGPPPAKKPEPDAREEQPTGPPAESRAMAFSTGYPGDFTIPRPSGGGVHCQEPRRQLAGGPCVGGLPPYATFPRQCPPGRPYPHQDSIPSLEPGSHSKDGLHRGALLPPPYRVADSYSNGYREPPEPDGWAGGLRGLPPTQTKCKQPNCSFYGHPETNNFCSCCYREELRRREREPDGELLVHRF
Method in brief: as §1

PRPF8 = PRPF8 (UniProt Q6P2Q9)
Method in brief: as §1

PSMD7 = target: T3, PSMD7 (UniProt P51665)
T3 sequence (whole entry): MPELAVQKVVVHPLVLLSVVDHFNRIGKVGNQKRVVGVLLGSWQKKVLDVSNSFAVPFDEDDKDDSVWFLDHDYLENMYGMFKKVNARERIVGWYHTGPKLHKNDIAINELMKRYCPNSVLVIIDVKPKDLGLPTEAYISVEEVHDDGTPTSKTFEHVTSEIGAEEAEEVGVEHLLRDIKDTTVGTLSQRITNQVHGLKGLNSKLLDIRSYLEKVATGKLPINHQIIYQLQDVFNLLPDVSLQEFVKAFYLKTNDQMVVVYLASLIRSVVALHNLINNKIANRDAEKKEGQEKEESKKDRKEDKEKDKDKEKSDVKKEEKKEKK
Method in brief: as §1

UCHL1 = UCHL1 (UniProt P09936)
Method in brief: as §1

UCHL3 = target: T4, UCHL3 (UniProt P15374)
T4 sequence (whole entry): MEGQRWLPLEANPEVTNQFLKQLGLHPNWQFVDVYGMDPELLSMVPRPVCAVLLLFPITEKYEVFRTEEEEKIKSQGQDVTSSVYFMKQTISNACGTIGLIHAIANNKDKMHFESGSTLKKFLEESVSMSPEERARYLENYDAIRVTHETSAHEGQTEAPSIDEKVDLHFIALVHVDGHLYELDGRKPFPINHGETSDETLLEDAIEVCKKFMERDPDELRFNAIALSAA
Method in brief: as §1

UCHL5 = target: T5, UCHL5 (UniProt Q9Y5K5)
T5 sequence (whole entry): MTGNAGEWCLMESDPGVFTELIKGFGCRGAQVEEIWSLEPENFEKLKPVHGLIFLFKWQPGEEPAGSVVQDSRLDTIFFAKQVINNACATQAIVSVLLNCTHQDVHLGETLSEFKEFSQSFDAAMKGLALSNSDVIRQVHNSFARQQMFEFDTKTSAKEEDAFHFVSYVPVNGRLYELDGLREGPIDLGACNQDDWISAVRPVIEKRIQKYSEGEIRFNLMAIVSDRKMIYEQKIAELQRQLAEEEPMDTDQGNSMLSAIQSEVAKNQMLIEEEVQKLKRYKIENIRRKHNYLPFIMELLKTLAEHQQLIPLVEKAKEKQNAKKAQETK
Method in brief: as §1

USP10 = USP10 (UniProt Q14694)
Method in brief: as §1

USP15 = target: T6, USP15 (UniProt Q9Y4E8)
T6 sequence (whole entry): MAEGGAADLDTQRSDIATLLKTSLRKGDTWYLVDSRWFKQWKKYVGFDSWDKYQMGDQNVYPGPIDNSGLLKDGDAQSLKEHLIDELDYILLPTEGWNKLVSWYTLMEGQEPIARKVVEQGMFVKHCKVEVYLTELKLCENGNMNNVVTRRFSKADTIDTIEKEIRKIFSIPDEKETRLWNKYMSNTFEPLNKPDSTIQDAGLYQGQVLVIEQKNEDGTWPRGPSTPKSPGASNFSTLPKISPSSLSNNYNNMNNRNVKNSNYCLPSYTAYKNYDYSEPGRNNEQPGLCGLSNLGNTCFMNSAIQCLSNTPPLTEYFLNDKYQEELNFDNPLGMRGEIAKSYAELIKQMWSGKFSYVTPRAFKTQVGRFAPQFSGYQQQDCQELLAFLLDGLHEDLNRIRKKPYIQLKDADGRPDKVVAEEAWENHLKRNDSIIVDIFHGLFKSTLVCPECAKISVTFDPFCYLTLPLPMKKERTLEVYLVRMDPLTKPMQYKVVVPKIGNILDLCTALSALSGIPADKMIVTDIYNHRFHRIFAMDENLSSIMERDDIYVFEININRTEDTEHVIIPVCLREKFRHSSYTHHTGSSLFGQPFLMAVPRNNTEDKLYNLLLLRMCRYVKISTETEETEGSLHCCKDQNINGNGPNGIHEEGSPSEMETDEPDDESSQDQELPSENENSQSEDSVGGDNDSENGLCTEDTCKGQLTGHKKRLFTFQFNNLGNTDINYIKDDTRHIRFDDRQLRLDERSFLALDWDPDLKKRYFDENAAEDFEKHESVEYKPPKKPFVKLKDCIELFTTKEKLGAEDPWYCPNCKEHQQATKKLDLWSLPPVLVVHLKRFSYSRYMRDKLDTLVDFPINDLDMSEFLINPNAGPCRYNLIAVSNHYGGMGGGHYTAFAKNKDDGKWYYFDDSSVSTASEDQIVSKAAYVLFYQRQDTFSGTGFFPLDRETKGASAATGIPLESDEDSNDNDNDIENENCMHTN
Method in brief: as §1

USP16 = USP16 (UniProt Q9Y5T5)
Method in brief: as §1

Measured: log2 ratio of Biotin-Ahx-Ub-VS probe labelling

Sequence of USP16 (Q9Y5T5 whole entry, looked up): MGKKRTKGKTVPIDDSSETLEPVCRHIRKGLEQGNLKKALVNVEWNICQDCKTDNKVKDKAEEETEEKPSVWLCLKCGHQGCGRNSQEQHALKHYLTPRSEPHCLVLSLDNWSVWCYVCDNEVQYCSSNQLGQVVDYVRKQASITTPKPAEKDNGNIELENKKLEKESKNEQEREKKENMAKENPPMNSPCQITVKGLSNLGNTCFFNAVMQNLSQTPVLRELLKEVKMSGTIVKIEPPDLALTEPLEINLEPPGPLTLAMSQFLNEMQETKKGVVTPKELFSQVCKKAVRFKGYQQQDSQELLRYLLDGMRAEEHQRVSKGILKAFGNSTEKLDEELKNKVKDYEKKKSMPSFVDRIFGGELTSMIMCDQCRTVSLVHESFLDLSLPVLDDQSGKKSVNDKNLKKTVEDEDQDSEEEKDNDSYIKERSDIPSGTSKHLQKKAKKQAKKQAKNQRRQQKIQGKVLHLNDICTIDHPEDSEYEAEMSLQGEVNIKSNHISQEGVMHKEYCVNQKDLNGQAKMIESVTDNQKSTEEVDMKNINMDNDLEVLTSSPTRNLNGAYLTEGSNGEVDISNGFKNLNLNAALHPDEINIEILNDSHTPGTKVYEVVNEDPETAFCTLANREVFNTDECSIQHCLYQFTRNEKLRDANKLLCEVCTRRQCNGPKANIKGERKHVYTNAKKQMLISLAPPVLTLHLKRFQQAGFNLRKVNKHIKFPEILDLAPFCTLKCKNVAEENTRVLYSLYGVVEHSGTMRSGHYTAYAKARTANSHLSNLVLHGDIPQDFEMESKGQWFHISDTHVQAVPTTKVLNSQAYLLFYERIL
Sequence of UCHL1 (P09936 whole entry, looked up): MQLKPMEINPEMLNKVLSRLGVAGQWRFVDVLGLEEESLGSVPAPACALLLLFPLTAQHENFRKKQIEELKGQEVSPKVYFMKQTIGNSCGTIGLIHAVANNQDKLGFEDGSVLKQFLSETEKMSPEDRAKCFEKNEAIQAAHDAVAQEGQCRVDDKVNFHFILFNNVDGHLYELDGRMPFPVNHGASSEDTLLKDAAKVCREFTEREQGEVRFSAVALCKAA
Sequence of USP10 (Q14694 whole entry): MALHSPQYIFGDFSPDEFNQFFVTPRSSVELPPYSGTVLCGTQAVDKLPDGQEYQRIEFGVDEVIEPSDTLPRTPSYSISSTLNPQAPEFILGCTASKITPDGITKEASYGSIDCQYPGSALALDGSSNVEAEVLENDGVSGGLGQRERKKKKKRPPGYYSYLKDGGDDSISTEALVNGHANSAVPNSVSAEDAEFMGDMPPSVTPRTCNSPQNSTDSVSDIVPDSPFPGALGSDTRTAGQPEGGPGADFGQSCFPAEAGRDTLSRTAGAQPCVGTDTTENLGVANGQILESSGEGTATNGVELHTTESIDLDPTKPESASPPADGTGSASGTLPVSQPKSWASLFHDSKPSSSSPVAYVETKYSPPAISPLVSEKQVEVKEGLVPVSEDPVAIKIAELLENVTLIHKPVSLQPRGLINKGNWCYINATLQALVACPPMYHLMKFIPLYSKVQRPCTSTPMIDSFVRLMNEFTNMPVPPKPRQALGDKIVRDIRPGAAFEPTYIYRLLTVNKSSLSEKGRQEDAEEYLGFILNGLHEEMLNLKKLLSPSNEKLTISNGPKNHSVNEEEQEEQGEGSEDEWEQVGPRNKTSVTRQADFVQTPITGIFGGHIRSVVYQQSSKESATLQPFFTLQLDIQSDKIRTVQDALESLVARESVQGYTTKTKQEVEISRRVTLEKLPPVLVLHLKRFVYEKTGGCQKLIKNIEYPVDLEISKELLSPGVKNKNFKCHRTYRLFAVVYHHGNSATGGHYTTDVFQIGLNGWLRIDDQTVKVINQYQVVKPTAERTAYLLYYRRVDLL

CN1c2ccccc2C(NC(=O)CCl)CS1(=O)=O (stereo not given)
active: OTUD7B -2.41 | UCHL1 -1.69
inactive: OTUD6B -0.0927 | PRPF8 0.0667 | PSMD7 -0.189 | UCHL3 0.316 | UCHL5 -0.387 | USP10 0.128 | USP15 -0.212 | USP16 -0.411

— the supplement of paper PMC11732987, “Enantioselective OTUD7B fragment discovery through chemoproteomics screening and high-throughput optimisation” (Communications Chemistry, 2025)
